# Test results taken from PubChem BioAssay.
# Several values for one entry are separate records, joined by “and”; a condition that tells them apart may be missing. Identical values can stand only once. Some structures have more than one record in an assay (separate samples or runs), and their calls can disagree. Activity calls are given as the source filed them. Cut-off read from the data, not from the text of the source: active = fold change permeability below about 0.7 or above about 1.3; inactive = in between.
# Assay: compounds altering in vitro BBB leakiness – cell-based, FITC-avidin fluorescence, HTS, primary screen (AID 1963498); note: test concentration not given here
# Conditions: brain endothelial barrier, actives lie on both sides
row,Compound,fold change permeability
1,CNCCc1c[nH]c2ccc(O)cc12,0.8 (inactive)
2,CCc1c(C(=O)C(N)=O)c2c(OCC(=O)O)cccc2n1Cc1ccccc1,1.1 (inactive)
3,CCCCc1ccc(C(=O)O)nc1,0.8 (inactive)
4,CCCN(CCC)C1CCc2cccc(O)c2C1 (stereo unspecified),1 (inactive)
5,C#CCOC(=O)C1=CCCN(C)C1,1 (inactive)
6,Cc1cccc(C)c1NC1=NCCCS1,1.9 (active)
7,O=c1[nH]oc2c1CCNC2,1.4 (active)
8,NC(=O)CI,1.2 (inactive)
9,Cc1nccc2c1[nH]c1ccccc12,1.2 (inactive)
10,CC1OC(C[N+](C)(C)C)CC1O (stereo unspecified),0.9 (inactive)
11,CS(=N)(=O)CC[C@H](N)C(=O)O (stereo partly specified),0.8 (inactive)
12,O=C1CCCN1CC#CCN1CCCC1,0.8 (inactive)
13,C[N+]1(C)CCC(OC(=O)C(c2ccccc2)c2ccccc2)CC1,1.6 (active)
14,CCCC[N+]1(C)C2CC(OC(=O)[C@H](CO)c3ccccc3)CC1C1OC12 (stereo partly specified),0.8 (inactive)
15,O=C(O)Cc1cnc[nH]1,1 (inactive)
16,c1ccc(C[N+]23CN4CN(CN(C4)C2)C3)cc1,0.7 (active)
17,c1ccc2sc(C3(N4CCCCC4)CCCCC3)cc2c1,1 (inactive)
18,Cc1ccc2c(c1)C1(CCN(CCc3nc(-c4ccccc4)oc3C)CC1)OC(=O)N2,1 (inactive)

row,Compound,fold change permeability
1,O=[N+]([O-])c1cc(O)c(O)c([N+](=O)[O-])c1,1 (inactive)
2,COC(=O)N1CCN(C(=O)Cc2ccc(Cl)c(Cl)c2)C(CN2CCCC2)C1 (stereo unspecified),1.3 (active)
3,NC1CCc2cc(O)c(O)cc2C1 (stereo unspecified),0.7 (active)
4,C=CCN1C[C@H](C)N([C@H](c2ccc(C(=O)N(CC)CC)cc2)c2cccc(OC)c2)C[C@H]1C,0.7 (active)
5,CC(C)N(CCC(C(N)=O)(c1ccccc1)c1ccccn1)C(C)C (stereo unspecified),0.9 (inactive) and 1.3 (active)
6,CN1C2C=C(c3sccc3Br)CC1CC2 (stereo unspecified),0.9 (inactive)
7,NC(=O)COc1c(F)cc(SCCNS(=O)(=O)c2ccccc2)cc1F,0.9 (inactive)
8,COc1ccc(CCNCc2ccc(OC)c3ccccc23)cc1,1.7 (active)
9,C#C[C@]1(O)CC[C@H]2[C@@H]3CCC4=Cc5nc6nc7ccccc7n6cc5C[C@]4(C)[C@H]3CC[C@@]21C,1.8 (active)
10,COC(=O)[C@@H](N)CCCN=C(N)N[N+](=O)[O-],0.9 (inactive)
11,NCC(CC(=O)O)c1ccc(Cl)cc1 (stereo unspecified),1.1 (inactive)
12,CC[C@@H]1C(=O)OC[C@@H]1Cc1cncn1C,1.3 (active) and 1.2 (inactive)
13,CC[C@@H](CO)NC(=O)[C@@H]1C=C2c3cccc4c3c(cn4C)C[C@H]2N(C)C1,0.7 (active)
14,COc1ccc2[nH]cc(CCN)c2c1,0.8 (inactive)
15,NC(=O)CN1CC(O)CC1=O (stereo unspecified),0.8 (inactive)
16,NCCc1c[nH]c2ccc(O)cc12,1 (inactive)
17,NC(CCP(=O)(O)O)C(=O)O (stereo unspecified),1 (inactive)
18,Oc1ccc2c3c1O[C@H]1c4[nH]c5ccccc5c4C[C@@]4(O)[C@@H](C2)N(CC2CC2)CC[C@]314,1 (inactive)
